Screens from PubChem BioAssay.
GLP1R cytotox – cytotoxicity in counter-screen for GLP-1R inverse agonists. 0.13% of 410,000 active. HEK293 cAMP-luciferase reporter cells, luminescence, 24 h. Potency, µM (series often up to 38.3 µM), for the others: at the highest dose activity change, negative = inhibition, actives largely listed as inhibitors;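 further: loss of luciferase light is scored as toxicity; on the % scale 0 is the no-effect control and ±100 the full control effect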
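To flag toxic compounds, the library was rerun on cells for 24 hr at 37 deg C and 5% CO2. Viability-linked luminescence was captured 12 min after adding luciferase detection reagent.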
ClpP mod – qHTS Assay for Activators of ClpP. ATP-dependent Clp protease proteolytic subunit (Bacillus subtilis (strain 168)), P80244. purified B. subtilis ClpP, FRET peptide cleavage, 20 min. Potency, µM (series often up to 57.5 µM), without a hit: top-dose activity change, negative = active. 1.9% of 340,000 active. AID 651965, 2013; active means well fitted falling curve with a large enough effect; inconclusive means small, poorly fitted or top-dose-only effect; inactive means no such curve, though single readings can be large or run the other way; further: the source files actives as falling curves though it sought activators and does not explain the sign; nearly all actives have a fitted effect of over 65% in size
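ClpP 10 microg/mL final, pH 8 Tris/KCl buffer with BSA, glycerol, Tween-20; compound pinned in; FRET-FV substrate; RT 20 min; Ex320/Em430; ΔFRET vs ADEP 5.8 microM, DMSO, no enzyme.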
GLP-1R inv ag – GLP-1 receptor (human) inverse agonism. HEK293 GLP-1R CRE-luciferase, luminescence, 24 h; GLP-1R form is constitutively active. Potency, µM (series often up to 38.3 µM), inactives show at the top dose activity change, negative = inhibition, most hits filed as inhibitors. 1.6% of 410,000 active. P43220. AID 624417; further: on the % scale 0 is the no-effect control and ±100 the full control effect; nearly all actives have a fitted effect of over 55% in size
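qHTS in 1536-well format: reporter HEK293 cells expressing constitutive GLP-1R activity in DMEM + 10% Nu serum, 24 hr with compounds at 37 deg C, luminescence read after 12 min with detection reagent.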
GLP1R ag – agonists of human GLP-1 receptor | P43220 | HEK293 GLP-1R CRE-luciferase, luminescence, 4-6 h; cells express a hypersensitive GLP-1R form | AID 624172 | Potency, µM (doses to about 45.6 µM), for inactives: at the top dose activation, hits mostly activators | 0.007% of 380,000 active; further: % of control where 0% means no effect
Starred values were filed as active, the others as inactive; ? = inconclusive; / = not tested or not shown; ! = not active in a repeat. Shown are actives, neighbours in structure and some others; about 3.2% of the full set was active somewhere. Unless noted, the call rests on the fitted dose curve; in most records, active means well fitted curve in the direction sought with a large enough effect; inconclusive means small, poorly fitted or top-dose-only effect, or another doubt; inactive means no such curve, though single readings can be large; an effect the other way counts as inactive or inconclusive. Potency means the concentration at half of the fitted maximal effect.

SMILES | GLP1R cytotox | ClpP mod | GLP-1R inv ag | GLP1R ag
Cc1cc(C)n(-c2nc3ccccc3nc2N2CCCCCC2)n1 | 50% | 1% | 6.3µM* | 1%
Cc1c(N=C2SCC(=O)N2/N=C\c2ccc(Br)cc2)c(=O)n(-c2ccccc2)n1C | 14% | / | 8.9µM* | 0%
CCOC(=O)Cc1c(C)nc2c(-c3ccc(Cl)cc3)c[nH]n2c1=O | 10% | 3.2µM* | ? | -8%
CN1CCN(C(=O)c2ccc(-c3ccccc3)cc2)CC1 | 5% | 32µM* | 3% | -1%
CCN(CC)CCOC(=O)c1ccc(NC(=O)c2cc3c(s2)-c2ccccc2OC3)cc1 | -18% | 4% | ? | 1%
COc1cc(NC(=O)Cn2c(=O)nc(-c3ccccc3F)c3cc(Cl)ccc32)cc(OC)c1 | 8% | -6% | ? | /
Cc1cc(C)cc(C(O)c2ncc(-c3ccc(C(F)(F)F)cc3)[nH]2)c1 (stereo not drawn) | ? | -10% | ? | 1%
COc1cccc(Cn2c(=O)n(-c3cc(C)cc(C)c3)c(=O)c3oc4ccccc4c32)c1 | -9% | 35µM* | -29% | /
Cc1ccc(SCCCCN2CCOCC2)cc1 | -1% | / | -24% | -2%
CCC(=O)Nc1nonc1-c1nc2ccccc2n1N(C(=O)CC)C(=O)CC | -20% | 28µM* | ? | -9%
CCOc1ccc(CNC(=O)c2cc3c(=O)n(C)c4ccccc4c3s2)cc1 | -1% | -11% | 3% | /
COc1cccc(NC(=S)N/N=C2\CC(C)(C)Oc3ccc(O)cc32)c1 | ? | ? | 7.1µM* | 3%
CN(CC(=O)Nc1cc(Cl)cc(Cl)c1)Cc1cccs1 | -5% | / | 13µM* | 15%
CCN(C(=O)CCS(=O)(=O)c1cc2c(cc1C)NC(=O)CO2)c1cccc(C)c1 | 2% | 2% | -2% | 21%
CCCCOc1cccc(C(=O)NNC(=S)NC2CCCCC2)c1 | 11% | 25µM* | ? | -11%
S=C(NCc1ccco1)Nc1cccc(Cl)c1 | -12% | 0% | 8.9µM* | 0%
CCOC(=O)c1ccc(Nc2nc3nonc3nc2Nc2cccc(C)c2C)cc1 | ? | 1% | 2.8µM* | /
COc1ccc(C2CC(c3ccc(F)cc3)=NN2c2ccccc2)cc1OC (stereo not drawn) | 9% | 0% | 10µM* | 7%
COc1cc(NC(=O)Cc2ccc(OC)c(S(=O)(=O)N3CCOCC3)c2)c(OC)cc1Cl | -8% | / | -13% | 14%
c1ccc(C2Nc3ccccc3-c3nc4ccccc4n32)cc1 (stereo not drawn) | 4% | 61% | -5% | 13%
Cc1ccc2nc(SCC(=O)Nc3ccc(F)cc3)nc(=O)n2c1 | 0% | -1% | 31% | 19%
CSc1ccc(CNCCCSc2ncccn2)cc1 | 10% | 8.9µM* | 35% | 7%
COc1ccc(Cn2cc(C(=O)c3ccc(Cl)cc3)c(=O)c3cc4c(cc32)OCO4)cc1 | -13% | -5% | -28% | /
CCOC(=O)C1(Cc2cccc(OC)c2)CCN(Cc2ccc(C)s2)CC1 | ? | / | 10µM* | 3%
CC(Oc1ccc(C(C)(C)C)cc1)c1ccnc2nc(/N=C/N(C)C)nn12 (stereo not drawn) | -18% | 28µM* | -6% | 14%
SMILES | GLP1R cytotox | ClpP mod | GLP-1R inv ag | GLP1R ag
CCCCNC(=O)c1cc(-c2ccc(OC)cc2)nc2n[nH]c(-c3cccc([N+](=O)[O-])c3)c12 | -2% | -1% | 2% | /
c1ccc(COc2ncnc3c2ncn3CCCNC2CCN(Cc3ccccc3)CC2)cc1 | ? | 0% | 7.1µM* | -1%
Cc1cccc(NC(=S)N/C(=N/S(=O)(=O)c2ccccc2)c2ccccc2)c1 | ? | 2.2µM*! | ? | -1%
Oc1ccc(Nc2nc3ccccc3nc2Nc2ccc(O)cc2)cc1 | ? | 32µM* | -81% | -40%
c1ccc(C[C@H]2CNCCN2CCc2cccc3ccccc23)cc1 | -23% | -2% | 11µM* | 6%
c1ccc(-c2nc(-c3cccs3)[nH]c2-c2ccccc2)cc1 | 4% | 32µM* | 2% | -14%
OCCCNC(=S)Nc1ccc(Oc2ccccc2)cc1 | -1% | / | 10% | 7%
Cc1cc(-c2ccc(C)c(S(=O)(=O)N(C(C)C)C3CCCCC3)c2)on1 | -2% | -1% | 3% | /
Nc1ncc(S(=O)(=O)NCc2ccccc2F)cn1 | 9% | -2% | 7% | /
O=C(/C=C/c1ccc(O)c(O)c1)c1ccccc1O | ? | / | 16% | 12%
CCNc1nc(C)nc2c1cnn2C | 1% | 28µM* | 15% | 12%
Cc1cccc(-c2nc(Cn3c(SCc4cc(C)ccc4C)nc4ccncc43)c(C)o2)c1 | 4% | 1% | -32% | /
Cc1ccccc1C(=O)Nc1cccc(NC(=O)c2ccc(C(C)(C)C)cc2)c1 | -15% | -29% | 7.9µM* | /
C(=Nc1cnc2ccccc2c1)c1ccnc2ccccc12 | / | 4% | / | /
Cc1ccc2cc3cc(C(=O)N4CC(C)CC(C)C4)oc3nc2c1 (stereo not drawn) | -10% | -23% | 7.9µM* | 21%
COc1ccc(-c2oc3ncn4nc(-c5ccccc5O)nc4c3c2-c2ccc(OC)cc2)cc1 | -2% | -20% | 9% | /
Cc1[nH]c2ccccc2c1C1(O)C(=O)N(Cc2ccccc2)c2ccc(Br)cc21 (stereo not drawn) | ? | 1% | ? | -7%
COC(=O)c1cc(NC(=O)CN(c2ccccc2)S(=O)(=O)N(C)C)ccc1Cl | 6% | 1% | -7% | 0%
COc1ccc(OC)c2sc(N3CCN(C(=O)c4ccc5ncsc5c4)CC3)nc12 | -5% | / | 15% | 20%
CN1CCN(C(=O)C2CCCCC2)CC1 | / | / | / | 0%
COc1ccc(C2=NN(c3ccc(C=O)cc3)C(c3ccccc3)C2)cc1 (stereo not drawn) | 408% | / | 10µM* | 8%
CCN(CC(O)COCc1ccc(Cl)cc1)C1CCCCC1 (stereo not drawn) | 19% | / | -40% | 0%
Cc1ccc(N(Cc2cccs2)C(=O)Nc2cccc(Cl)c2)cc1 | -12% | 1% | -19% | /
Cc1cc(=O)n(CC(=O)N2CCN(c3ccccc3F)CC2)c2c1c(C)nn2C | -6% | -20% | -20% | /
COc1ccc(-n2cc(-c3ccccc3)c3c(NC4CCCC4)ncnc32)cc1 | 1% | ? | 1.8µM* | /
Cc1[nH]c2ccccc2c1/C=C/c1ccnc2ccccc12 | / | 2% | / | /
O=C1c2cnc3ncnn3c2CC2c3ccccc3CCN12 (stereo not drawn) | 149% | / | 17% | 13%
